Compound activity (PubChem)
m5-HT2A agonist: mouse Htr2a agonists via beta-arrestin recruitment, primary screen, cell-based, luminescence; 5-hydroxytryptamine receptor 2A (Mus musculus), P35363; CHO-K1 mHTR2A beta-arrestin complementation; percent of 30 µM serotonin response; activation, % at 7.6 µM; 0.66% of 360,000 active; AID 624169, 2012;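 active = activation above a run cutoff, the mean activation of all tested compounds plus 3 SD, cut at about 14% in these data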;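 also: 0% = plate median of compound wells and 100% = 30 µM serotonin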
HTR5A ag: HTR5A agonists in luminescence cell assay, primary screen, counter-screen for OPRM1-OPRD1 heterodimer agonist project, full-deck HTS; cell-based; 5-hydroxytryptamine receptor 5A (Homo sapiens), P47898; 0.61% of 340,000 active; activation, % at 9.3 µM; in the data active = activation mostly above about 9.5%, no sharp cut-off; inactive = mostly below about 7.6%;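 also: 0% = cells with vehicle only and 100% = reference agonist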
HGIII-sPLA2 inh: human group III sPLA2 inhibitors, primary screen, biochemical, QFRET, BODIPY PC-A2 liposome substrate; inhibition, % at 12.2 µM; QFRET BODIPY PC-A2 liposome hydrolysis, fluorescence; 0.56% of 370,000 active; AID 743126, 2013;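 active = inhibition above mean plus 3 SD of compounds lying within the high and low control bounds, cut at about 19% in these data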;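 also: 0% = median of test compound wells and 100% = no enzyme DMSO wells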
OPRM1-OPRD1 ag: agonists of OPRM1-OPRD1 heterodimerization, primary screen, cell-based, luminescence. activation, % at 9.3 µM. Mu-type opioid receptor (Homo sapiens) + Delta-type opioid receptor (Homo sapiens), …. 0.3% of 340,000 active. AID 504326, 2011. cells; in the data active = activation above about 18%;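 also: 0% = vehicle-treated cells and 100% = reference agonist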
Target sequence (P35372 whole entry, looked up): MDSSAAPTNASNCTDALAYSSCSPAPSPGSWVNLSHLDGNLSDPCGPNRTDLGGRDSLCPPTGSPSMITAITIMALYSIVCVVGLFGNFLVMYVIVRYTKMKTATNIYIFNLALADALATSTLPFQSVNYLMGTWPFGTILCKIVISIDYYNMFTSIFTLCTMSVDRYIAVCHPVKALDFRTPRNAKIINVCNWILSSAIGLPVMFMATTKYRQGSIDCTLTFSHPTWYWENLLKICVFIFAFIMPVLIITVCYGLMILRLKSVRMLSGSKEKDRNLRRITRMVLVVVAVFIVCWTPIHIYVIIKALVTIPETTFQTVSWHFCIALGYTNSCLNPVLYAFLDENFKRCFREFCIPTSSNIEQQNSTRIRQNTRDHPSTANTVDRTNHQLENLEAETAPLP
Target sequence (P41143 whole entry, looked up): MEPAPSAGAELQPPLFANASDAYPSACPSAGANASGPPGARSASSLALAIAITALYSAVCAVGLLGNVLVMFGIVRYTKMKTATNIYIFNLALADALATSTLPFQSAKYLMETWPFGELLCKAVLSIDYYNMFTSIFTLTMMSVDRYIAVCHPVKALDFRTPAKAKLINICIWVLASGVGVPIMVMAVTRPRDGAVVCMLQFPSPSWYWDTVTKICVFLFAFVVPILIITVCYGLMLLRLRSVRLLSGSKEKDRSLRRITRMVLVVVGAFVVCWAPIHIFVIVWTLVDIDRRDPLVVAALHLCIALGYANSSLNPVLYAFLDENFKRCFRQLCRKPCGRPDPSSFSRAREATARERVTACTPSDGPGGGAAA
MOR-DOR inv ag: inverse agonists of MOR-DOR heterodimerization, primary screen, cell-based, luminescence; Mu-type opioid receptor (Homo sapiens) + Delta-type opioid receptor (Homo sapiens), …; cell-based MOR-DOR heterodimer luminescence, inverse agonism; inhibition, % at 9.3 µM; 0.21% of 340,000 active; AID 504357, 2011; in the data active = inhibition above about 22%, passing the limit was not always enough;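 also: 0% = cells with DMSO and 100% = wells without cells with DMSO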
HTR5A inv ctr: HTR5A inverse agonists in luminescence cell assay, primary screen, counter-screen for OPRM1-OPRD1 heterodimer inverse agonist project, full-deck HTS; 5-hydroxytryptamine receptor 5A (Homo sapiens), P47898; HTR5A cell line, inverse agonism; inhibition, % at 9.3 µM; 0.083% of 340,000 active; AID 504634, 2011; in the data active = inhibition mostly above about 23%, no sharp cut-off; inactive = mostly below about 18%;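 also: 0% = cells with DMSO and 100% = no-cell wells with DMSO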
OPRM1 ag: OPRM1 agonists via beta-arrestin recruitment, confirmation, counter-screen for mouse HTR2A agonist project, cell-based, luminescence, single concentration | U2OS OPRM1 beta-arrestin PathHunter; DMSO 0%, DAMGO 9.3 µM 100% | shares compounds with m5-HT2A agonist | 5.3% of 2,300 active | activation, % at 9.3 µM;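 active = mean activation above the mean of DMSO-only wells plus 3 SD, cut at about 0.5% in these data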
HTR2A ag conf: mouse HTR2A agonists, beta-arrestin recruitment, confirmation, cell-based, luminescence, CHO-K1 PathHunter, triplicate | shares compounds with m5-HT2A agonist | DMSO 0%, 30 µM serotonin 100% | activation, % at 7.6 µM | 19% of 2,300 active | AID 624381, 2012;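 active = mean activation across triplicates above the hit threshold derived in the original primary screen, cut at about 15% in these data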
Active calls of the source: *; x = no result shown. In the library only some 2.2% were active in any assay of this set; here they are far more common.

SMILES	m5-HT2A agonist	HTR5A ag	HGIII-sPLA2 inh	OPRM1-OPRD1 ag	MOR-DOR inv ag	HTR5A inv ctr	OPRM1 ag	HTR2A ag conf
COc1ccc2c(c1)N[C@@](CCN1C(=O)c3ccccc3C1=O)(c1[nH]c3ccccc3c1CCN1C(=O)c3ccccc3C1=O)C2=O	x	x	1.3	x	x	x	x	x
CCS(=O)(=O)Nc1ccc(-c2nc3cccnc3s2)cc1	26.9*	4.3	-8.1	-0.4	2.1	-21.1	-0.4	-3.3
O=C(NCc1ccccc1)C(C1CC1)n1c(=O)c(-c2cc3ccccc3[nH]2)nc2ccccc21 (stereo not given)	15.1*	x	-18.7	x	x	x	0.5	2.1
CCOC(=O)C1(C)CCCN1C(=O)c1ccccc1OC (stereo not given)	15.0*	x	-3.5	x	x	x	-0.5	-3.5
Cc1cc(NC(=O)CSc2nnnn2-c2ccccc2C)no1	-3.8	5.9	-3.9	-0.7	3.6	12.1	x	x
COc1ccc(-n2c(SCC(=O)Nc3ccccc3-c3ccccc3)nnc2-c2ccccn2)cc1	x	x	5.2	x	x	x	x	x
CN1CCn2cnc(C(=O)Nc3ccc(CNC(=O)OC(C)(C)C)cc3)c2C1=O	16.2*	x	17.0	x	x	x	-0.6	-3.3
COc1ccc(C(=O)OCc2ccc(C)cc2)cc1S(=O)(=O)N1CCOCC1	18.3*	-4.2	-6.7	-1.4	5.5	8.5	-0.3	-2.9
Cc1ccsc1C(=O)N1CCCC(C)(C(=O)NS(=O)(=O)C2CC2)C1 (stereo not given)	5.6	x	3.2	x	x	x	x	x
CCCCNC(=O)c1cccc2c(=O)c(C)c(-c3ccccc3)oc12	-0.5	1.5	0.1	-1.3	6.7	-0.8	x	x
O=C(NCCO)/C(=C\c1cccs1)NC(=O)c1cccs1	23.7*	0.3	8.3	-2.5	13.1	-0.7	-0.3	-2.3
COc1c2occc2cc2ccc(=O)oc12	-1.6	1.8	0.3	-1.1	5.7	3.2	x	x
COC(=O)c1nc2nc(C)cc(C(F)(F)F)n2n1	6.8	2.6	2.6	1.1	-6.4	-7.1	x	x
Cc1ccc(-n2c(SCc3cccc(F)c3)nc3ccccc3c2=O)cc1	x	x	7.8	x	x	x	x	x
O[C@H](COc1cccc(F)c1)CN1CCC(C(O)(c2ccccc2)c2ccccc2)CC1	x	x	-20.2	x	x	x	x	x
COc1ccccc1Nc1nc(N)nc(CSc2nncn2C)n1	14.8*	2.9	0.5	-0.7	3.7	1.4	-0.5	2.8
CC1CC(C)(C)N2C(=O)C3(Nc4ccccc4S3)c3cccc1c32 (stereo not given)	-2.8	2.7	x	8.9	-47.3	6.5	x	x
CN(CC(=O)Nc1ccccc1Cl)C(=O)c1cc2c(s1)CCCCC2	-3.6	2.6	-0.5	1.5	-7.1	-7.9	x	x
CCN(CC)C1CCN(C(=O)c2cc(COc3ccc(-n4cncn4)cc3)on2)C1 (stereo not given)	15.6*	7.1	-8.9	-1.8	9.3	-11.0	-0.7	-2.9
CNC(=O)/C(C#N)=C/c1c(N2CCN(c3cccc(Cl)c3)CC2)nc2c(C)cccn2c1=O	19.2*	-0.9	14.7	-3.9	17.3	3.5	-0.6	0.4
O=C(CSc1nnc(-c2cccs2)o1)c1cccc([N+](=O)[O-])c1	x	x	-42.4	x	x	x	x	x
CCCc1c(-c2ccc(F)cc2)ncn1CCc1ccccc1OC	16.5*	x	-2.2	x	x	x	0.8*	-9.3
COc1cc(NC(=O)CN2C(=O)C(c3ccccc3)=NC2(C)C)cc(OC)c1	28.1*	5.1	4.7	-1.1	6.5	-15.5	-0.5	-3.5
CCCN[C@H]1CCc2nc(N)sc2C1	59.9*	-1.0	-3.7	4.6	-25.6	-47.8	-0.2	142.1*
Cc1cc(NC(=O)COc2cccc([N+](=O)[O-])c2)no1	17.7*	5.2	4.8	-2.1	11.6	-20.2	-0.4	-1.2
SMILES	m5-HT2A agonist	HTR5A ag	HGIII-sPLA2 inh	OPRM1-OPRD1 ag	MOR-DOR inv ag	HTR5A inv ctr	OPRM1 ag	HTR2A ag conf
CCCc1nc2nc(C)c(NS(=O)(=O)c3ccc(CC(C)C)cc3)c(=O)n2[nH]1	16.1*	4.2	-4.6	-0.3	1.4	-11.8	-0.6	-3.0
O=c1c2ccccc2nc(/C=C/c2c[nH]c3ccccc23)n1CCO	14.5*	3.3	-26.8	-0.3	1.6	-13.4	-0.5	2.6
C[C@@H](O[Si](c1ccccc1)(c1ccccc1)C(C)(C)C)[C@@H]1NC(=O)[C@@H]2C[C@]3(Br)c4ccccc4N(S(=O)(=O)c4ccccc4)[C@@H]3N2C1=O	x	x	-4.1	x	x	x	x	x
N#Cc1ccsc1NC(=O)c1cnccn1	2.5	-0.6	1.4	-0.9	4.7	-1.4	x	x
CC(C)C[C@@H](CN1CCC[C@H]1CN1C(=O)C(=O)NC[C@@H]1Cc1ccccc1)N1C[C@H](Cc2ccc(O)cc2)N(CC2CCCCC2)C(=O)C1=O	15.0*	x	-10.8	x	x	x	-0.5	-2.7
O=S1(=O)c2ccc(N3CCCC3)cc2Oc2ccccc2CN1Cc1cn(Cc2ccc(C(F)(F)F)cc2)nn1	x	x	12.1	x	x	x	x	x
COc1cccc(C(=O)NCCS(=O)(=O)N2CCC(C)CC2)c1	14.4*	-3.8	0.0	-2.0	10.9	9.6	-0.5	-4.7
O=C(CCN1CCN(c2ccccc2)CC1)N/N=C/c1ccc(O)c(O)c1O	15.0*	-0.4	-8.9	2.5	-12.7	1.0	0.1	51.2*
COc1ccccc1N1CCN(/N=C/c2cccc(OC)c2OC)CC1	2.1	4.7	3.8	2.0	-10.7	-5.7	x	x
O=CN/N=C/c1c(O)ccc2ccccc12	4.5	4.6	-1.6	1.9	-9.4	1.0	x	x
Cc1c(C(=O)Nc2ccc(-c3nnc4n3CCCCC4)cc2)oc2ccc(Br)cc12	18.4*	-0.1	-2.8	1.9	-9.7	-36.6	0.0	2.0
CC1CC(C)CN(CCOc2cccc(Cl)c2Cl)C1 (stereo not given)	29.7*	3.4	-1.5	6.3	-32.8	-12.6	-0.4	78.0*
C[C@H]1[C@@H](C(=O)N2CCCC2)Cc2nc3ccccc3nc2C[C@@H]1c1ccccc1	x	x	-2.0	x	x	x	x	x
CC(C)CSc1nnc(-c2ccco2)n1C	x	x	-0.3	x	x	x	x	x
